High-throughput results from PubChem.
GRP78 ERSR act = qHTS for Inducers of the Endoplasmic Reticulum Stress Response (ERSR) in Human Glioma: qHTS; U87-MG GRP78 promoter luciferase reporter, 16 h; hit rate 0.02% among 420,000; Potency, µM, without a hit: top-dose activation, usual class: activators; AID 602332, 2012; also: series mostly up to about 76 µM; % of control where 0% means no effect; nearly all actives have a fitted effect of over 35% in size
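Stably transfected U87-MG human glioma cells carrying a GRP78-based luminescent sensor were seeded at 1000 cells/well, pin-dosed with compounds and incubated 16 h. Luciferase reagent was then added, and end-point luminescence was read after 10 min at room temperature.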
ALOX12 inh = Primary qHTS assay for inhibitors of human arachidonate 12S-lipoxygenase (ALOX12): Round 2; Polyunsaturated fatty acid lipoxygenase ALOX12 (Homo sapiens), P18054; purified 12hLO, xylenol orange hydroperoxide absorbance; Potency, µM (doses to about 108 µM), for the others: at the top dose activity change, negative = inhibition, hits mostly inhibitors; hit rate 1.1% among 580,000; AID 1671190, 2021; also: % is scaled to controls: 0 for no effect and ±100 for the full control effect
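Purified human 12hLO at 150 nM in 25 mM Hepes, 0.01% Triton X-100, pH 7.0, preincubated 15 min at room temperature with compound. Reaction started with 40 uM arachidonic acid, 30 min at room temperature. Hydroperoxide measured by Fe-xylenol orange, 573/405 nm absorbance ratio.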
TrxR1 inh = qHTS Assay for Inhibitors of Mammalian Selenoprotein Thioredoxin Reductase 1 (TrxR1): qHTS | Thioredoxin reductase 1, cytoplasmic (Rattus norvegicus), O89049 | Potency, µM (highest dose often 114 µM), for the others: top-dose activity change, negative = inhibition, actives largely listed as inhibitors | recombinant rTrxR1, NADPH fluorescence consumption, selenite substrate | hit rate 1% among 390,000; also: % is scaled to controls: 0 for no effect and ±100 for the full control effect; nearly all actives have a fitted effect of over 65% in size
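Rat TrxR1 (90 nM in the dispensed reagent) was pre-reduced with 400 uM NADPH for 5 min at room temperature, then incubated with compound for 15 min. After 400 uM selenite was added, NADPH fluorescence (Ex 340/Em 450 nm) was followed for 8 min.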
Apoferritin bind = qHTS Assay for Identification of Novel General Anesthetics; hit rate 0.074% among 350,000; apoferritin/1-aminoanthracene competitive binding, fluorescence; AID 485281, 2010; Potency, µM (doses to about 77.5 µM), for inactives: at the top dose activity change, negative = displacement, actives largely listed as inhibitors; Ferritin light chain (Equus caballus), P02791; also: % is scaled to controls: 0 for no effect and ±100 for the full control effect; nearly all actives have a fitted effect of over 20% in size
Target sequence (P02791 2-175 limits assumed): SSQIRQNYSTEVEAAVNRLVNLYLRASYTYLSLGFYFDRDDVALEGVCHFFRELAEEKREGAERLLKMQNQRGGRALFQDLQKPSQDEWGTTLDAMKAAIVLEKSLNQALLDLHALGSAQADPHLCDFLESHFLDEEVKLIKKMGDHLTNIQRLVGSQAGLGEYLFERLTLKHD
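Horse-spleen apoferritin (10 uM) was mixed with 50% saturated 1-aminoanthracene in PBS, exposed to compounds for 10 min at room temperature, and read for fluorescence (ex 380 nm, em 535 nm). Competitive displacement was fitted with a four-parameter Hill equation.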
IDH1 R132H inh = qHTS for Inhibitors of mutant isocitrate dehydrogenase 1 (IDH1): qHTS | hit rate 0.093% among 390,000 | IDH1-R132H enzyme, NADPH consumption, diaphorase/resazurin fluorescence | Isocitrate dehydrogenase [NADP] cytoplasmic (Homo sapiens), O75874 | Potency, µM (titrated, usually from 76.6 µM), inactives show at the highest dose activity change, negative = inhibition, usual class: inhibitors; also: % is scaled to controls: 0 for no effect and ±100 for the full control effect; nearly all actives have a fitted effect of over 65% in size
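IDH1-R132H (0.5 ug/mL dispensed) in pH 7.5 Tris buffer was preincubated 30 min with compound, then given a substrate mix of 0.016 mM NADPH and 2 mM alpha-KG for 80 min at room temperature; remaining NADPH was read by diaphorase/resazurin fluorescence.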
TrxR1 substrate = qHTS Assay for Substrates of Mammalian Selenoprotein Thioredoxin Reductase 1 (TrxR1): qHTS. hit rate 0.01% among 390,000. Potency, µM (doses to about 114 µM), inactives show top-dose activity change, negative = substrate turnover. purified TrxR1 substrate turnover, NADPH consumption readout. AID 588456, 2011. Thioredoxin reductase 1, cytoplasmic (Rattus norvegicus), O89049; also: % is scaled to controls: 0 for no effect and ±100 for the full control effect; nearly all actives have a fitted effect of over 50% in size
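Rat TrxR1, dispensed at 90 nM, was prereduced with 400 uM NADPH (final) for 5 min at ~22 deg C, then incubated with compound 15 min before 400 uM selenite. A first-read NADPH fluorescence drop versus no-compound background flagged substrates.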
An asterisk follows results filed as active; ? = inconclusive; nt = no result shown; [ ] = dose if it differs, or a comment. A selection: hits, their analogues and other compounds. The true share with any hit is near 1.7%. Calls follow the shape of the dose curve; as a rule, active = well fitted curve in the direction sought with a large enough effect; inconclusive = small, poorly fitted or top-dose-only effect, or another doubt; inactive = no such curve, though single readings can be large; an effect the other way counts as inactive or inconclusive. Potency is read from the fitted curve at half-maximal effect.

SMILES | GRP78 ERSR act | ALOX12 inh | TrxR1 inh | Apoferritin bind | IDH1 R132H inh | TrxR1 substrate
Cc1ccc(-c2noc(CN(C)C(C)c3cc4ccccc4o3)n2)cc1 (centres undefined) | nt | 2% | nt | nt | nt | nt
O=C(/C=C/c1ccco1)NC(=S)Nc1cccc(-c2nc3ccccc3o2)c1 | -5% | ? | ? | ? | 1% | -7%
OC1=C(O)c2nc3cc(F)ccc3nc21 | 2% | 0% | 1.6µM* | 6% | 10% | -2%
COCCN(CCOC)C(=O)c1cc2ccccc2c(OC)n1 | nt | 29% | nt | nt | nt | nt
COc1ccccc1Cc1c(C(C)(C)C)nc2c3ccccc3ccn12 | -6% | 28µM* | nt | nt | nt | nt
Oc1ccc2c(c1)OCC1(O)Cc3cc(O)c(O)cc3C21 (centres undefined) | ? | ? | 4.5µM* | 33% | -3% | 8%
Cc1ccc(Cn2cccc(NS(C)(=O)=O)c2=O)cc1 | -4% | 7.1µM* | 4%[57.1 µM] | -15% | 7% | -3%
O=S(=O)(O)c1cc(Cl)cc(N=Nc2ccc(O)cc2O)c1O | -5% | 45µM* | -29% | nt | 2% | -30%
C[C@@H]1CN(C(=O)NCC2CCCCC2)CC[C@@]1(O)C1CCOCC1 | nt | 22% | nt | nt | nt | nt
C=CCc1cccc(CNc2cnc3ccccc3c2)c1O | 2% | 7.9µM* | -13% | -23% | 0% | 17%
NC(=O)NC(=O)COC(=O)c1cc(-c2ccco2)nc2ccccc12 | nt | 14µM* | nt | nt | nt | nt
CCOC(=O)c1sc(Nc2ccccc2Cl)nc1C | 10% | 28µM* | -1% | -14% | 6% | -2%
CCCSc1nc(N2CCOCC2)c2c(c1C#N)CCCC2 | -5% | 3% | -4% | 1% | -7% | -3%
CN1/C(=C/C(=O)c2nc(S(C)(=O)=O)ncc2Cl)C(C)(C)c2ccccc21 | -15% | nt | 50µM* | ? | 2% | -9%
COc1cccc(C(=O)N2CCC3(CC2)CC(=O)N(c2ccccc2)c2ccccc2O3)c1 | nt | 42% | nt | nt | nt | nt
CCSc1ncc(Cl)c(C(=O)Nc2ccc(S(=O)(=O)N(C)c3ccccc3)cc2)n1 | -2% | -27% | 21% | -4% | -13% | 0%
c1ccc(CN2CC(N3CCc4ccccc43)C2)cc1 | nt | 0%[12.5 µM] | nt | nt | nt | nt
O=C1NCc2ccccc2CC12CCN(Cc1ccc(Br)cc1)C2 (centres undefined) | nt | 28µM* | nt | nt | nt | nt
COc1ccc(-c2nc(-c3ccncc3)no2)cc1 | -1% | 13% | 8% | 1% | -2% | 1%
Cc1noc(-c2ccn3c(CNC(=O)c4ccc(N(C)C)cc4)nnc3c2)n1 | nt | 25% | nt | nt | nt | nt
CC(=O)c1cc2c(ccc3ccccc32)o1 | nt | 32µM* | nt | nt | nt | nt
O=C1COc2ccc(C(=O)NC3CC3)cc2N1 | -7% | -6% | -11% | -5% | 7% | -12%
